# Experimental data reported in PubChem BioAssay (NCI).
# The panel holds about 83,000 compounds, 20% with a hit somewhere; the sample as a whole holds those more often.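 Method: cells in 96-well plates; compound added at one concentration; 48 h incubation; percent growth measured; values under 10 scored active.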 The source made the active and inactive calls.
# Test system: MALME-3M melanoma
# Experiment: NCI-60 one-dose screen, 48 h (100 = growth as untreated, 0 = no growth, -100 = all killed)
# Settings: 10 µM unless noted
row,SMILES,growth
1,COc1ccc2[nH]c(=O)c(/C=C/C(=O)/C=C/c3ccc(O)c(OC)c3)cc2c1,52.8% (inactive)
2,COc1cc(-c2cn(-c3ccc(Cl)c(Cl)c3)c(=O)[nH]2)cc(OC)c1OC,60.9% (inactive)
3,Cc1cc(C)c2nc(Nc3nc(C)c(C)c(=O)[nH]3)nc(C)c2c1,-6.48% (active)
4,COc1ccc2cc(/C=C3\N=C(c4cc(OC)c(OC)c(OC)c4)OC3=O)c(OC)nc2c1,104% (inactive)
5,COC(=O)/C=C1\SC(=Nc2cccc(OC)c2)N(CCc2c[nH]c3ccccc23)C1=O,80.5% (inactive)
6,O=C1Nc2ccc(Br)cc2/C1=N\N=C/c1cn(Cc2ccccc2)c2ccccc12,115% (inactive)
7,COc1cc(-c2nn(-c3ccc(Br)cc3)cc2CO)ccc1O,119% (inactive)
8,CCCCc1ccc(N=Nc2ccc(OCC[N+](C)(C)C)cc2)cc1,69.4% (inactive)
9,CCN1CCN(c2ccc(NC(=O)Nc3nc4ccc(-c5ccccc5OC)cc4s3)cc2)CC1,-80.3% (active)
10,C=C(C)[C@@H]1CC[C@]2(C(=O)O)CC[C@]3(C)[C@H](CC[C@@H]4[C@@]5(C)C[C@@H](CC#Cc6ccccc6C)C(=O)C(C)(C)[C@@H]5CC[C@]43C)[C@@H]12,61.1% (inactive)
11,CCSc1ccc(C2C(Br)C(=O)N2c2cc(OC)c(OC)c(OC)c2)cc1 (stereo not given),70.1% (inactive)
12,CCCCc1nc(Cl)c(C2CC(c3ccc(Cl)cc3)=NN2c2cc(Cl)cc(Cl)c2)[nH]1 (stereo not given),88.4% (inactive)
13,C=C(C)[C@@H]1CC[C@]2(C(=O)OCCOCCOCC[P+](c3ccccc3)(c3ccccc3)c3ccccc3)CC[C@]3(C)[C@H](CC[C@@H]4[C@@]5(C)CC[C@H](C)C(C)(C)[C@@H]5CC[C@]43C)[C@@H]12,-79.4% (active)
14,O=C1[C@@H](OS(=O)(=O)CC(F)(F)F)[C@H](c2ccc(F)cn2)N1c1cc2c3ccccc3ccc2c2ccccc12,95% (inactive)
15,CCOC(=O)c1c(C)nc2c(c1N)/C(=C/c1cccs1)C(=O)N2Cc1ccccc1,85.1% (inactive)
16,C=CCn1c(SCC(=O)Nc2ccc(C(=O)/C=C/c3ccc(Cl)cc3)cc2)nnc1-c1cc(OC)c(OC)c(OC)c1,115% (inactive)
17,O=C1NN(c2ccccc2)C(c2ccc3c(c2)OCO3)N2CCC[C@@H]12 (stereo not given in full),94.9% (inactive)
18,Cc1cnc(SCc2ccc(Cl)cc2Cl)nc1Nc1ccc(Cl)c(Cl)c1,103% (inactive)
19,O=C(O)c1cn(C2CC2)c2cc(N3CCN(C(=O)CSc4nnc(-c5ccc(Cl)cc5)n4-c4ccccc4)CC3)c(F)cc2c1=O,114% (inactive)
20,N#Cc1ccc(C2C3=C(CCCC3=O)OC3=C2C(=O)c2ccccc2C3=O)cc1 (stereo not given),83.4% (inactive)
21,COc1ccc2c(c1)OC13Oc4cc(OC)ccc4C=C1CCCCC3=C2,97.9% (inactive)
22,C=C1C(=O)O[C@H]2[C@H]1CC/C(COC(=O)/C=C/c1cccnc1)=C\CC[C@@]1(C)O[C@@H]21,-35.9% (active)
23,COC1=CC2C=C(C3N(c4ccccc4)NC(=O)[C@@H]4CCCN34)C(=O)NC2C=C1 (stereo not given in full),113% (inactive)

# Test system: MDA-MB-231 breast
# Experiment: as above
# Settings: 10 µM unless noted
row,SMILES,growth
1,CCOC(=O)C(=Cc1c(-c2ccccc2)[nH]c2ccccc12)C(=O)OCC,63.3% (inactive)
2,COc1ccc(C2=NN(c3ccc(S(N)(=O)=O)cc3)C(c3ccc(Cl)cc3)C2)c(O)c1 (stereo not given),76.5% (inactive)
3,CCOC(=O)C1=C(C)n2nc(CC#N)c(C#N)c2NC1c1ccc(Cl)cc1 (stereo not given),88.8% (inactive)
4,CCOC(=O)c1sc(/N=C2\NC(=O)/C(=C/c3ccc(N4CCN(C)CC4)cc3)S2)nc1C,112% (inactive)
5,CC(C)NS(=O)(=O)c1cccc(-c2ccc3c(=O)n(CCCN)c4c(c3c2)C(=O)c2ccccc2-4)c1,108% (inactive)
6,COc1cc2nc3c(=O)n(CCN(C)C)cnn3c(=O)c2cc1OC,116% (inactive)
7,COc1ccc(/C(=N\O)c2cc(C)c(OC)c(C)c2)cc1O,24.8% (inactive)
8,COc1cc(C2=NN(c3ccccc3)C(c3cccc(Nc4ccnc5cc(C(F)(F)F)ccc45)c3)C2)cc(OC)c1OC (stereo not given),85.9% (inactive)
9,Nc1c(C(=O)Nc2ccccn2)sc2nc3c(cc12)CCCC3,66.5% (inactive)
10,COc1ccc(-c2cc(-c3nnc(SCC(=O)Nc4ccc(C(C)=O)cc4)o3)c3ccccc3n2)cc1,-23.9% (active)
11,Nc1c(C(=O)Nc2ccccn2)sc2nc3c(cc12)CCCCC3,46.6% (inactive)
12,Sc1cccc2cccnc12,33.8% (inactive)
13,C=CCn1c(SCC(=O)Nc2ccc(C(=O)/C=C/c3cc(OC)c(OC)c(OC)c3)cc2)nnc1-c1ccc(Cl)cc1,35.5% (inactive)
14,O=C(/C(=C\c1c(-c2ccccc2)[nH]c2ccccc12)S(=O)(=O)c1ccccc1)c1ccccc1,49.8% (inactive)
15,COc1ccc2[nH]c(=O)c(/C=C/C(=O)/C=C/c3ccc(O)c(OC)c3)cc2c1,18.3% (inactive)
16,COc1cc(-c2cn(-c3ccc(Cl)c(Cl)c3)c(=O)[nH]2)cc(OC)c1OC,71.5% (inactive)
17,Cc1cc(C)c2nc(Nc3nc(C)c(C)c(=O)[nH]3)nc(C)c2c1,27.8% (inactive)
18,COc1ccc2cc(/C=C3\N=C(c4cc(OC)c(OC)c(OC)c4)OC3=O)c(OC)nc2c1,91.5% (inactive)
19,COC(=O)/C=C1\SC(=Nc2cccc(OC)c2)N(CCc2c[nH]c3ccccc23)C1=O,66.1% (inactive)

row,SMILES,growth
1,O=C1Nc2ccc(Br)cc2/C1=N\N=C/c1cn(Cc2ccccc2)c2ccccc12,93.3% (inactive)
2,COc1cc(-c2nn(-c3ccc(Br)cc3)cc2CO)ccc1O,68.9% (inactive)
3,CCCCc1ccc(N=Nc2ccc(OCC[N+](C)(C)C)cc2)cc1,38.5% (inactive)
4,CCN1CCN(c2ccc(NC(=O)Nc3nc4ccc(-c5ccccc5OC)cc4s3)cc2)CC1,-74% (active)
5,C=C(C)[C@@H]1CC[C@]2(C(=O)O)CC[C@]3(C)[C@H](CC[C@@H]4[C@@]5(C)C[C@@H](CC#Cc6ccccc6C)C(=O)C(C)(C)[C@@H]5CC[C@]43C)[C@@H]12,48.2% (inactive)
6,CCSc1ccc(C2C(Br)C(=O)N2c2cc(OC)c(OC)c(OC)c2)cc1 (stereo not given),19.7% (inactive)
7,CCCCc1nc(Cl)c(C2CC(c3ccc(Cl)cc3)=NN2c2cc(Cl)cc(Cl)c2)[nH]1 (stereo not given),80.3% (inactive)
8,C=C(C)[C@@H]1CC[C@]2(C(=O)OCCOCCOCC[P+](c3ccccc3)(c3ccccc3)c3ccccc3)CC[C@]3(C)[C@H](CC[C@@H]4[C@@]5(C)CC[C@H](C)C(C)(C)[C@@H]5CC[C@]43C)[C@@H]12,-74% (active)
9,O=C1[C@@H](OS(=O)(=O)CC(F)(F)F)[C@H](c2ccc(F)cn2)N1c1cc2c3ccccc3ccc2c2ccccc12,71.2% (inactive)
10,CCOC(=O)c1c(C)nc2c(c1N)/C(=C/c1cccs1)C(=O)N2Cc1ccccc1,55.4% (inactive)
11,C=CCn1c(SCC(=O)Nc2ccc(C(=O)/C=C/c3ccc(Cl)cc3)cc2)nnc1-c1cc(OC)c(OC)c(OC)c1,80.5% (inactive)
12,O=C1NN(c2ccccc2)C(c2ccc3c(c2)OCO3)N2CCC[C@@H]12 (stereo not given in full),105% (inactive)
13,Cc1cnc(SCc2ccc(Cl)cc2Cl)nc1Nc1ccc(Cl)c(Cl)c1,88.3% (inactive)
14,O=C(O)c1cn(C2CC2)c2cc(N3CCN(C(=O)CSc4nnc(-c5ccc(Cl)cc5)n4-c4ccccc4)CC3)c(F)cc2c1=O,106% (inactive)
15,N#Cc1ccc(C2C3=C(CCCC3=O)OC3=C2C(=O)c2ccccc2C3=O)cc1 (stereo not given),5.78% (active)
16,COc1ccc2c(c1)OC13Oc4cc(OC)ccc4C=C1CCCCC3=C2,93.8% (inactive)
17,C=C1C(=O)O[C@H]2[C@H]1CC/C(COC(=O)/C=C/c1cccnc1)=C\CC[C@@]1(C)O[C@@H]21,38.7% (inactive)
18,COC1=CC2C=C(C3N(c4ccccc4)NC(=O)[C@@H]4CCCN34)C(=O)NC2C=C1 (stereo not given in full),111% (inactive)
